Parameters in all cases: scale not given: direction of the effect not stated beside the values
Assay [1] concerns the target Protein translocase subunit SecA (Escherichia coli (strain K12)) (UniProt P10408). The assay is described as follows: Assay to Identify E. coli SecA ATPase Inhibitors. The class given is functional. Conditions: 30 µM.
The target of assay [2] is T1, Ubiquitin-activating enzyme e1, putative (Leishmania donovani (strain BPK282A1)) (UniProt E9BSI1).
T1 sequence (whole entry): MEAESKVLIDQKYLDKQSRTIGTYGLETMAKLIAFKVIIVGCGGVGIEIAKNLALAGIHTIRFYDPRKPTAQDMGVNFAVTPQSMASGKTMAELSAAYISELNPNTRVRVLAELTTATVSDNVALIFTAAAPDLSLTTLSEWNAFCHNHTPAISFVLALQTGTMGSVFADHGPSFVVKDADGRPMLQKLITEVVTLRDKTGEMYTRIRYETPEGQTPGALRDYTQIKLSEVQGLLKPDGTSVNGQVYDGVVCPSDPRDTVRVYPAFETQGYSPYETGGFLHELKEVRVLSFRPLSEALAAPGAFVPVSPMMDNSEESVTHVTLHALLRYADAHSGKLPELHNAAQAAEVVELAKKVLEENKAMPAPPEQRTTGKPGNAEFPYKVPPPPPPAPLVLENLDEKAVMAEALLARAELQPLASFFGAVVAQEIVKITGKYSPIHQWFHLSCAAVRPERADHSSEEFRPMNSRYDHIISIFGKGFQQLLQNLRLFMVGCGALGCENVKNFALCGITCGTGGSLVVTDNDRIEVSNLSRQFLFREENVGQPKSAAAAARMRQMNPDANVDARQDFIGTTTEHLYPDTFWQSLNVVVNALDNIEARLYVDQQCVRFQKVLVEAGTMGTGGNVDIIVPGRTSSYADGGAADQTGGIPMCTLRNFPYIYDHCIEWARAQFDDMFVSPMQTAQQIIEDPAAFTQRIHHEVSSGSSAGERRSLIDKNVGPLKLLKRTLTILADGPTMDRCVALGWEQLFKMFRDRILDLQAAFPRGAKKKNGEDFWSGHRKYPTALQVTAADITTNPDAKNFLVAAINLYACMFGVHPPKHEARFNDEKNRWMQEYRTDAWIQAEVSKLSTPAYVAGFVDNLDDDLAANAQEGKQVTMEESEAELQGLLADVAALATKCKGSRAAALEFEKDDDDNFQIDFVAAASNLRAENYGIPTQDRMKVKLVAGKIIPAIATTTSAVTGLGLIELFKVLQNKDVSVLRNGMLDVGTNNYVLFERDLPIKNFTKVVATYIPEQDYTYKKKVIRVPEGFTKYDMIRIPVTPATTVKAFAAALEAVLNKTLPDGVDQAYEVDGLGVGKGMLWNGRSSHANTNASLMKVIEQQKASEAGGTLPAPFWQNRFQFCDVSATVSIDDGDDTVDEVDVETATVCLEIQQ
Nature of the assay: Leishmania donovani Ubiquitin Activating Enzyme (LdE1). Format: functional. The settings on record: 30 µM.

In assay [3] the target is AMP-activated protein kinase, AMPK (Homo sapiens) (UniProt P54646+O43741+P54619+Q9UGJ0+Q9Y478+Q13131+Q9UGI9). Nature of the assay: AMP-dependent Kinase enzyme assay. An in vitro enzyme assay that detects ADP turnover that is directly proportional to AMPK activity. This uses naive AMPK that is activated during the assay with MK-8722. Format: functional. The settings on record: 30 µM.

In assay [4] the target is Sialic acid-binding Ig-like lectin 9 (Homo sapiens) (UniProt Q9Y336). Nature of the assay: Hs-Siglec9 ALPHAscreen SOP 20170721. The settings on record: 10 µM.
For assay [5], the system named is Trypanosoma cruzi. The assay is described as follows: Trypanosoma cruzi phosphomannomutase and mannose-1-phosphate guanylyltransferase assay. Format: functional. The settings on record: 10 µM.
The target of assay [6] is T2, Arginase-2, mitochondrial (Homo sapiens) (UniProt P78540).
T2 sequence (whole entry): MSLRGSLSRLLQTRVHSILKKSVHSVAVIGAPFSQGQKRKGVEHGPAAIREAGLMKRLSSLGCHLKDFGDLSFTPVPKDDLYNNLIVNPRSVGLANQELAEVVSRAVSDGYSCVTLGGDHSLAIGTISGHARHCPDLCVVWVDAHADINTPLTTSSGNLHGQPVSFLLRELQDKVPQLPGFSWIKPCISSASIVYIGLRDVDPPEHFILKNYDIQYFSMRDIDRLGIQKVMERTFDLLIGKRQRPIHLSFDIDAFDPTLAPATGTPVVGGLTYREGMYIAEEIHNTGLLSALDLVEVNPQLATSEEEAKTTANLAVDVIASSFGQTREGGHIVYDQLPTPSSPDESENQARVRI
Nature of the assay: in vitro enzyme assay to detect the production of urea directly proportional to the activity of Arginase II. Also: in the data most compounds retested in dose-response had high values. The class given is functional. Conditions: 33.3 µM.

In assay [7] the target is T3, Proteasome subunit beta (Trypanosoma cruzi) (UniProt O96673).
T3 sequence (whole entry): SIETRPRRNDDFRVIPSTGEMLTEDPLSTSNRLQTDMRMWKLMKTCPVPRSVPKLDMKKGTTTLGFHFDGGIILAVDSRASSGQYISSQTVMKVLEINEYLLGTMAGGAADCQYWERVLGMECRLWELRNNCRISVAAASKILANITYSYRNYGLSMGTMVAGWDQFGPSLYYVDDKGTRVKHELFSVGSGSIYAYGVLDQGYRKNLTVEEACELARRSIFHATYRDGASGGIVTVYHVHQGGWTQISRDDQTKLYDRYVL
The assay is described as follows: Trypanosoma cruzi proteasome chymotrypsin-like activity (TcProtChymo) assay. Also: in the data most compounds retested in dose-response had high values. Format: functional. The settings on record: 9.37 µM.

The species named for assay [8] is Homo sapiens. The assay is described as follows: To identify inhibition of the IFN signalling (Jak-Stat) pathway via expression of an eGFP reporter gene under the control of an IFN-stimulated response element (ISRE) containing MxA promoter. The class given is functional. The settings on record: 30 µM. In general terms: In a reporter assay the amount or activity of a reporter protein is the signal.

For assay [9], the target named is T4, Tyrosyl-tRNA synthetase, putative (Trypanosoma cruzi (strain CL Brener)) (UniProt Q4DSP6).
T4 sequence (whole entry): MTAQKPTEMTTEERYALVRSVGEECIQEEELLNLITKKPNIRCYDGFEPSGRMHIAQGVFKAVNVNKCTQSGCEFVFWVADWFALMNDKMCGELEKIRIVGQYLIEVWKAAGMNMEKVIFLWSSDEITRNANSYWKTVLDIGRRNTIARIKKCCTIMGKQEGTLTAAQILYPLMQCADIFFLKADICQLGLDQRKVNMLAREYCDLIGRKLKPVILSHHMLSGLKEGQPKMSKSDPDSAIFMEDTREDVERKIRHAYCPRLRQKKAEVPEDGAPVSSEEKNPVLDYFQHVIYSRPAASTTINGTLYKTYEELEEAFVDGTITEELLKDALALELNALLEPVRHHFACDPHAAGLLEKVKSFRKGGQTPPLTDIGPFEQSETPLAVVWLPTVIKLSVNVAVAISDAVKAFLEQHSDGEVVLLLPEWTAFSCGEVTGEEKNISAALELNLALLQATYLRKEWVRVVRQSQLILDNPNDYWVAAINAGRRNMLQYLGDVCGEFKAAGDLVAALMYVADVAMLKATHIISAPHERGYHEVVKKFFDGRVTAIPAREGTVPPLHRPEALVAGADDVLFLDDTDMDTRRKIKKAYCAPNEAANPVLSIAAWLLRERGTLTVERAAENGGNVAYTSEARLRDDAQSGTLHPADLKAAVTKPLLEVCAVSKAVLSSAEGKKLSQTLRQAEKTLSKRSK
Nature of the assay: Trypanosoma cruzi tyrosyl tRNA synthetase (TcYRS) _High Tyrosine SOP. Also: in the data most compounds retested in dose-response had high values. Conditions: 30 µM. Format: functional.

Assay [10] concerns the target T4, Tyrosyl-tRNA synthetase, putative (Trypanosoma cruzi (strain CL Brener)). The assay is described as follows: Trypanosoma cruzi tyrosyl tRNA synthetase (TcYRS) SOP. Format: functional. Conditions: 30 µM.
Assay [11] concerns the target Chromo domain-containing protein 1 (Saccharomyces cerevisiae (strain ATCC 204508 / S288c) (Baker's yeast)) (UniProt P32657). The assay is described as follows: ScCHD-1 Enzyme Inhibition Assay. Also: in the data most compounds retested in dose-response had high values. The class given is functional. Conditions: 30 µM.

The text below walks through data of ChEMBL document CHEMBL3988442, “University of Dundee, Small-Polar-MMV Screening Library” (2021).

Structures are written as SMILES. For some assays here: Results with a measured potency or affinity are listed apart.

Sequence of Chromo domain-containing protein 1 (Saccharomyces cerevisiae (strain ATCC 204508 / S288c) (Baker's yeast)) (P32657 whole entry, the tested form may be a part): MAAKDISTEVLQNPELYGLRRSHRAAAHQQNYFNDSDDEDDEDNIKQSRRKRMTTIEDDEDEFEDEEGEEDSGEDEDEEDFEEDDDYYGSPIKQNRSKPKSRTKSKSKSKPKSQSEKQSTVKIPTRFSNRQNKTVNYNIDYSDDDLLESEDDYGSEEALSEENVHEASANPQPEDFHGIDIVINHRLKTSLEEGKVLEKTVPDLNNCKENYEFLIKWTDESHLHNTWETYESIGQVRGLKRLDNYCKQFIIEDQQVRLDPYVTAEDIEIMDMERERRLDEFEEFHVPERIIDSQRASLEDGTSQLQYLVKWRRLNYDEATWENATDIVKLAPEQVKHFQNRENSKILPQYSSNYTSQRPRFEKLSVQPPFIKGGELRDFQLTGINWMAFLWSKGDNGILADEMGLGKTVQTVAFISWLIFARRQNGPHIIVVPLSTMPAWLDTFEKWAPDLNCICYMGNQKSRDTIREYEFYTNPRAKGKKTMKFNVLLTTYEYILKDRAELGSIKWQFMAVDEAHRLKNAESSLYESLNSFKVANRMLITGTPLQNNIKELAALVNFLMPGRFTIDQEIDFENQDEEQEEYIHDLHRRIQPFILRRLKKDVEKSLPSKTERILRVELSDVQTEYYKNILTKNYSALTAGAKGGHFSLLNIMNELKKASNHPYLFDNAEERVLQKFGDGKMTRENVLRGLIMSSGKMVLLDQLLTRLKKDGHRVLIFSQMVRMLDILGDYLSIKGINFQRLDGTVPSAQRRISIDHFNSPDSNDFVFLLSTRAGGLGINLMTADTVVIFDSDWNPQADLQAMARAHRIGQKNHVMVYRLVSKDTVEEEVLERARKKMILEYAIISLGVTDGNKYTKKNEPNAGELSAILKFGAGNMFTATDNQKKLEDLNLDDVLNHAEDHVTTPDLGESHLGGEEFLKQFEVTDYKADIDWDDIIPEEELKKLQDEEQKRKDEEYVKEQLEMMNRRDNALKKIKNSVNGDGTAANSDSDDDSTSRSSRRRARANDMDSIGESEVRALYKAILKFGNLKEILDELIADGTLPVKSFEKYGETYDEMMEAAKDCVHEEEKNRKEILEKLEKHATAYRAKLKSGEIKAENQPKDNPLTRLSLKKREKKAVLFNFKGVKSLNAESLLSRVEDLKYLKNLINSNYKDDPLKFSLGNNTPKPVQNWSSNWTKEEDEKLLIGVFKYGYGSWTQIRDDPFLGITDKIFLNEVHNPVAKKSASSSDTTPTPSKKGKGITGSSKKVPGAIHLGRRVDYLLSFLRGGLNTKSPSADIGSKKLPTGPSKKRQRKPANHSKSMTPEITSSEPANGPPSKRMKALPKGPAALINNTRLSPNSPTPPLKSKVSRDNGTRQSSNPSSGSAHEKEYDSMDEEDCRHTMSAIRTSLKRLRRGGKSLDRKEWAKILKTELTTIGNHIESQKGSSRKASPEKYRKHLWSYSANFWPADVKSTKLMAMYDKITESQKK
Sequence of Protein translocase subunit SecA (Escherichia coli (strain K12)) (P10408 whole entry): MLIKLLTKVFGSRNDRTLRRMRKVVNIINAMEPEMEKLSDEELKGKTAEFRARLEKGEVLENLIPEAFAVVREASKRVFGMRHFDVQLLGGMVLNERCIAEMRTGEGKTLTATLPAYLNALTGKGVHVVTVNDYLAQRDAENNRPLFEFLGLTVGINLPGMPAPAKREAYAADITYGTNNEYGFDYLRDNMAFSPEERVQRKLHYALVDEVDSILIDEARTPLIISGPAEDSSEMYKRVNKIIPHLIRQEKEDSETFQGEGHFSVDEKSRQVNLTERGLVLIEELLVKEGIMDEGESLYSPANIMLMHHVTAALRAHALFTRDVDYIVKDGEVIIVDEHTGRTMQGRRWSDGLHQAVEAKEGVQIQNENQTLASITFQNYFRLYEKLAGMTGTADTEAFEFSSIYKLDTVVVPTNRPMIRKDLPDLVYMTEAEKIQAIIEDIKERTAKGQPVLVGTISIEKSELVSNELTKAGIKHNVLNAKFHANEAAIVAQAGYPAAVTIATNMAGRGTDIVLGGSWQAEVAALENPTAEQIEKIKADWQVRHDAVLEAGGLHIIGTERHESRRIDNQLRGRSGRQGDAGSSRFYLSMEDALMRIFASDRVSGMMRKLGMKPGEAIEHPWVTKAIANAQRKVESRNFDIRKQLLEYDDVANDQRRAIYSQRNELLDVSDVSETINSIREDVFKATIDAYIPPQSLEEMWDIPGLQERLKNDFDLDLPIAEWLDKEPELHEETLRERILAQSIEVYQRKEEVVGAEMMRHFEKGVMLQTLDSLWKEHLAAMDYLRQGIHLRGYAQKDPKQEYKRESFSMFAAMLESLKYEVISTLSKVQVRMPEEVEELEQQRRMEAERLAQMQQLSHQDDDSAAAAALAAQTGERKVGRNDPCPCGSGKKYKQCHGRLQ
Sequence of Sialic acid-binding Ig-like lectin 9 (Homo sapiens) (Q9Y336 whole entry): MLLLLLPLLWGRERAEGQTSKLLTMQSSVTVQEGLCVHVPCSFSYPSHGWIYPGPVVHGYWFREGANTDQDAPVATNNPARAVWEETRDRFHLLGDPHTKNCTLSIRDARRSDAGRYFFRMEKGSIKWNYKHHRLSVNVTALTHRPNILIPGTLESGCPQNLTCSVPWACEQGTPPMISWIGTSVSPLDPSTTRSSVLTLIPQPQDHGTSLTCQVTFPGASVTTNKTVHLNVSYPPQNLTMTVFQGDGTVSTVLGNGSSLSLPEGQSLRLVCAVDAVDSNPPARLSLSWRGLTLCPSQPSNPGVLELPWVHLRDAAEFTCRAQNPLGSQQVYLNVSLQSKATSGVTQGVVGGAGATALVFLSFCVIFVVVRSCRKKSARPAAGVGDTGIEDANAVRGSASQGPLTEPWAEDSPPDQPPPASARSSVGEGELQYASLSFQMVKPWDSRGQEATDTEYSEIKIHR

As to `Cn1cnc2c(N3CCCC3)nc(C3CCNCC3)cc21`, the Percent Effect in assay [1] was -0.224%; in assay [2] it was 13.3%; in [3], -2.65%; in assay [4], 0.534%; in assay [5] it was 0.965%; in [6], -48.6%. Further, the Percent Effect in [7] was 9.23%; in assay [8], 1.97%; in assay [9], 3.12%; in assay [10] it was 20%; in assay [11] it was -8.26%.
For the compound `CC(C)n1cc(CN2CCCN(C(=O)c3nccnc3N)CC2)cn1`, the Percent Effect is -3.12% in [1]; 13.5% in assay [2]; -6.54% in assay [3]; -11.2% in assay [4]; -0.586% in assay [5]; 5.83% in assay [6]. For the same compound, the Percent Effect in assay [7] amounted to 17%; in [8] it was 21.2%; in assay [9], 8.91%; in assay [10] it was 11%; in assay [11] it was 5%.
`c1ccc(C2CCCN2Cc2nnnn2C2CC2)cc1` (stereo not given): the Percent Effect is -4.62% in assay [1]; -6.94% in assay [2]; -1.81% in [3]; -5.25% in assay [4]; -3.01% in assay [5]; -1.32% in assay [6]. Besides, the Percent Effect in assay [7] was 9.12%; in assay [8], -12.1%; in [9], 3.16%; in assay [10], 0%; in assay [11], 7.75%.
Take `CCNC(=O)Nc1ccc2c(ccn2CC(=O)N(CC)CC)c1`: the Percent Effect is -2.78% in assay [1]; 18.4% in assay [2]; -2.69% in assay [3]; 1.44% in assay [4]; -0.188% in [5]; -4.6% in [6]. Further, the Percent Effect was 12.5% in [7]; 19.9% in assay [8]; 9.31% in [9]; 17.1% in [10]; -6.24% in assay [11].
On to `Cc1ccc(CC(=O)N2CSCC2C(=O)N(C)Cc2ccco2)o1` (stereo not given), for which the Percent Effect in assay [1] was -2.18%; in assay [2] it was 2.63%; in assay [3], 17.7%; in [4], -8.06%; in assay [5], -2.89%; in assay [6], 3.24%. The Percent Effect in assay [7] is 7.02%; in assay [8], -5.97%; in [9], 3.45%; in assay [10], 1.24%; in assay [11], -0.996%.
Consider `CCOC(=O)C1CCN(Cc2csc(C(C)(C)C)n2)CC1`, for which the Percent Effect in [1] was 1.04%; in [2], 0%; in assay [3] it was 2.22%; in assay [4] it was 11%; in assay [5], -3.12%; in assay [6] it was 9.89%. Besides, the Percent Effect was -5.98% in assay [7]; 4.26% in assay [8]; 4.43% in assay [9]; -3.8% in assay [10]; -1.95% in assay [11].
On to `Fc1ccc(CN2CCO[C@H]3[C@H](OCCN4CCCC4)CC[C@@H]32)cc1`, for which the Percent Effect in assay [1] was 7.01%; in assay [2], 10.7%; in assay [3], 5.78%; in [4], 7.14%; in [5], -4.05%; in [6], -51.1%. Also, the Percent Effect in assay [7] was 12.8%; in [8], -9.42%; in assay [9], 5.21%; in [10], 12.5%; in assay [11], -3.68%.
Take `CN1CCN(CCCNC(=O)c2cc(Cl)c3c(c2)OCO3)CC1`: the Percent Effect is 0.405% in assay [1]; 9.72% in assay [2]; -11.6% in [3]; 9.36% in assay [4]; 3.6% in [5]; 10.6% in [6]. The Percent Effect in assay [7] was 27%; in assay [8], -22.6%; in assay [9], 3.16%; in [10] it was 15.4%; in assay [11] it was -2.83%.
`CCc1nnc2n1CCN(Cc1csc(-c3cnn(C)c3)n1)C2`: the Percent Effect in [1] is -3.51%; in assay [2], 12.5%; in assay [3], -7.81%; in [4] it was 3.08%; in assay [5], -3.79%; in [6], -2.21%. For the same compound, the Percent Effect is 18.6% in assay [7]; -7.26% in [8]; 5.26% in assay [9]; 0% in assay [10]; 0.402% in [11].
Take `COC(=O)CCc1c(C)nn(-c2nc(C)cc(=O)[nH]2)c1C`: the Percent Effect in [1] was 2.99%; in assay [2], 15.6%; in assay [3] it was 14.8%; in assay [4], -8.75%; in assay [5], -3.06%; in [6] it was 0.645%. In addition, the Percent Effect in [7] was 4.87%; in [8], 25.4%; in assay [9] it was 7.41%; in assay [10], 11.5%; in [11] it was -5.54%.
